Measurements published in PubChem BioAssay (NCI).
About 83,000 compounds went through this panel and 20% of them were active in at least one assay; those are over-represented in the sample as a whole.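 Results are percent growth after 48 hours of single-concentration exposure. 100 means growth as in untreated cells, lower positive values show inhibition; negative values down to -100 show cell death.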 Active and inactive are the calls of the source. How the source made its calls: active means growth percent below 10; inactive means the rest.

System: HL-60(TB) leukemia
Test: NCI-60 one-dose screen, 48 h (100 = growth as untreated, 0 = no growth, -100 = all killed)
Settings: 10 µM unless noted

SMILES	growth
Oc1ccc(Br)cc1/C=N/NC(=S)NC12CC3CC(CC(C3)C1)C2	-25.8% (active)
COc1cc2c(cc1-c1c(C)noc1C)ncc1nc(C3CCCCC3)n([C@@H](C)COC(F)F)c12	17.4% (inactive)
COc1ccc(C(=O)N2C=Cc3ccccc3C2C#N)cc1 (stereo not given)	66.5% (inactive)
C=C(C)[C@@H]1CC=C2c3sc(-c4ccc(C)cc4)nc3C[C@@H](C)[C@]2(C)C1	102% (inactive)
O=C1C=CC2=C3c4cc(O)c(O)cc4CC3(O)COC2=C1O (stereo not given)	102% (inactive)
CCCCn1c(-c2cccc(OC)c2)nc2cc(OC)c(OC)cc2c1=O	78.3% (inactive)
N#Cc1c(NC(=O)c2ccc(Br)cc2)sc2c1CCCC2	14.1% (inactive)
C(CCCSC1=NCCN1)CCSC1=NCCN1	76.2% (inactive)
CN1CCC2(CC1)NC(=O)c1c(c3ccc(Cl)c(Cl)c3n1C)C2C#N (stereo not given)	70.8% (inactive)
COc1cc(C(=O)/C=C/c2c(-c3ccc(F)cc3)nc3sccn23)cc(OC)c1OC	32% (inactive)
CCCCC(=O)Nc1nc2ccc(SCCC)cc2s1	19.5% (inactive)
CCOC(=O)c1c(C)nc2c(c1N)C(=O)C(=O)N2Cc1ccc(OC)cc1	46.6% (inactive)
O=C(/C=C/c1ccc([N+](=O)[O-])o1)NNC(=O)c1cc2ccccc2cc1O	1.21% (active)
CCCCCCCCCCCCCCCCCC1=NCCN1CCNC(C)=O	79.2% (inactive)
FC(F)(F)c1cccc(-c2cn3c(ccc4ccccc43)n2)c1	114% (inactive)
O=C([C@@H](COCc1ccccc1)N1C(=O)[C@@H](N2C(=O)OC[C@@H]2c2ccccc2)[C@H]1/C=C/c1ccccc1)N1CCC(CCN2CCCCC2)CC1	64.5% (inactive)
Cc1cccc(Oc2ccc(Nc3ncnc4ccc(NC(=O)CN5CCN(C)CC5)cc34)cc2Cl)c1	-40.2% (active)
O=[N+]([O-])c1cccc(/C=C/c2ccccn2)c1	120% (inactive)
Cc1ccc(NC(=O)c2sc3nc(C)c(C(=O)c4ccccc4)cc3c2N)cc1	84.2% (inactive)
Cc1cc2c(-c3nc4ccccn4c3NC3CCCCC3)c(O)c(O)cc2c(O)c1-c1c(C)cc2c(-c3nc4ccccn4c3NC3CCCCC3)c(O)c(O)cc2c1O	29.1% (inactive)

SMILES	growth
CC1=NC(c2ccc(Cl)cc2)C2=C(N1)/C(=C/c1ccc(Cl)cc1)CCC2 (stereo not given)	85.8% (inactive)
CC1=CC(=O)c2cccc(NC3=NCCO3)c21	100% (inactive)
Cc1c(C)c2c(c(C)c1NC(=O)CCCCCCC(=O)O)CCC(C)(CCCC(C)CCCC(C)CCCC(C)C)O2 (stereo not given)	75.1% (inactive)
Fc1ccc2nc(-c3nc(-c4ccccc4)n4ccccc34)[nH]c2c1	67.6% (inactive)
O=C(Nc1ccc(F)cc1)Nc1ccc(NC(=O)c2cc(Cl)nc3ccccc23)cc1	63.9% (inactive)
CON1C(=O)CC[C@]2(C)[C@H]3CC[C@@H]4C([C@@]5(C)CCC(=O)O5)CC[C@@]4(C)[C@]3(C)CC[C@H]2C1(C)C (stereo not given in full)	100% (inactive)
Clc1cc(Cl)c(Cl)c(-c2nc(-c3cccnc3)cs2)c1	-3.35% (active)
Nc1nnc(CSc2nnc3n(Cc4ccccc4)c(=O)c4c5c(sc4n23)CCCC5)s1	76.9% (inactive)
O=C(Nc1ccc(C(=O)/C=C/c2ccc(N3CCOCC3)cc2)cc1)Nc1ccc([N+](=O)[O-])cc1	70.6% (inactive)
CN(C)CC1C(=O)O[C@H]2[C@H]1CC/C(COC(=O)c1cc3ccccc3[nH]1)=C\CC[C@@]1(C)O[C@@H]21 (stereo not given in full)	-36% (active)
CCN1C(=S)N(CC)C2C1NC(=S)N2/N=C/C=C/c1ccccc1OC (stereo not given)	-46.4% (active)
N#CSCc1cc(Cl)c(CSC#N)cc1Cl	22.1% (inactive)
Cc1ccc2c(c1)c(Sc1ccc(C(=O)NO)cc1)c1n2CN(C)CC1	21.4% (inactive)
CCN1C(=O)N(CC)C2C1NN=c1s/c(=C3\C(=O)Nc4ccccc43)c(=O)n12 (stereo not given)	-25% (active)
CCCCCCn1c(=N)n(CC(O)COc2cccc(C)c2)c2ccccc21 (stereo not given)	-48% (active)
N#CCCN1C/C(=C/c2ccc(Cl)cc2)C(=O)/C(=C/c2ccc(Cl)cc2)C1	-16.5% (active)
CCCCNP1(NCCCC)=NP(NCCCC)(NCCCC)=NP(NCCCC)(NCCCC)=NP(NCCCC)(NCCCC)=N1	-59.3% (active)
O=C1Nc2ccccc2/C1=C/C(=O)c1ccc(N2CCCCC2)cc1	-6.32% (active)
O=C(N/N=C/c1c[nH]c2ccccc12)c1cc(-c2ccccc2)on1	73.4% (inactive)
O=C1C(Cl)=C(N/N=c2/[nH][nH]/c(=N/NC3=C(Cl)C(=O)c4ccccc4C3=O)c3ccccc23)C(=O)c2ccccc21	39.5% (inactive)
